The values that follow come from PubChem BioAssay (NCI).

About 83,000 compounds went through this panel and 20% of them were active in at least one assay; those are over-represented in the sample as a whole.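 Step 1: grow cells in 96-well plates. Step 2: add test compound at a single concentration. Step 3: incubate 48 h. Step 4: record percent growth.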 Values without a mark were called inactive. Activity calls are given as the source filed them.

The test relates to U251 CNS. Put plainly: NCI-60 one-dose screen, 48 h (100 = growth as untreated, 0 = no growth, -100 = all killed). The settings on record: 10 µM unless noted. The method, then:
Growth inhibition of the U251 human tumor cell line is measured as a screen for anti-cancer activity. Cells are grown in 96 well plates and exposed to the test compound for 48 hours. Compounds are tested at a single concentration, which is 10^-5 M for most compounds. The reported endpoint is percent growth (GI% or GIPRCNT), where numbers from 0 - 100% represent growth inhibition, and numbers from -100% - 0 represent cell death. For example, a value of 40 represents 60% growth inhibition. A value of 0 means no net growth occurred over the course of the experiment. A value of -40 indicates 40% of cells at the beginning of the experiment died by the end of the experiment. A value of -100 means all cells are dead at the end of the experiment.
NCI-60 Human Tumor Cell Lines Screen was performed using the standard one-dose NCI protocol, which is described in more detail at https://dtp.cancer.gov/discovery_development/nci-60/default.htm.
Compounds with GIPRCNT values below 10 were considered active. Activity score was based on GIPRCNT using the following formula: […]
Score is 0 for GIPRCNT values of 100 or above, 50 for GIPRCNT values of 0, and 100 for GIPRCNT values of -100.
As for `COc1ccc(-c2cc(-c3cccnc3)nc(S(=O)(=O)CC(=O)Nc3ccc(C)cc3)c2C#N)cc1OC`, the growth is 91.7%.

As to `CCN(CC)CCNCC(=O)Oc1ccc(/C=C/C(=O)CC(=O)/C=C/c2ccc(OC(=O)CNCCN(CC)CC)c(OC)c2)cc1OC`, the growth was 13.4%.

On to `CCCCCc1c(C)[nH]c(/C=C2\N=C(c3ccc[nH]3)C=C2Oc2ccc(Cl)cc2)c1C`, for which the growth is -94.9% [100 µM] (active).

Regarding `CC(=O)Nc1ccc(C(=O)COc2cccc(/C=C3\CCc4ccccc4C3=O)c2)cc1`, the growth is 83.4%.

As to `c1ccc2nc(Cn3c[n+](Cc4ccc5ccccc5n4)c4ccccc43)ccc2c1`, the growth is 34%.

On to `COc1cc(Cl)cc(-c2nn(-c3cccc(NC(=O)c4cc(C(F)(F)F)cc(C(F)(F)F)c4)c3)cc2-c2ccncc2)c1`, for which the growth was 60.7%.

For the compound `COC(=O)N/N=C/c1coc2ccc(Cl)cc2c1=O`, the growth is 96.7%.

As for `C(=C1c2ccccc2-c2ccccc21)c1ccncc1`, the growth is 27.8%.

As for `O=C(O)CCNS(=O)(=O)c1ccc(-c2ccccc2)cc1`, the growth was 94.5%.

In the case of `COc1ccc(C(=O)/C=C/c2ccc(C)cc2)cc1OC`, the growth is 27.7%.

For `COc1ccc(NC(=O)c2ccccc2-c2ccccc2)c(C(N)=O)c1`, the growth was 45.9%.

For the compound `CCOC(=O)OCC(=O)[C@@]1(O)CC[C@H]2[C@@H]3CCC4=CC(=O)CC[C@]4(C)[C@H]3[C@@H](O)C[C@@]21C`, the growth is 103%.

In the case of `COc1ccc(OC)c(CCn2cncc2-c2c[nH]c3cc(Br)ccc23)c1`, the growth was 34.9%.

With `C[N+]1(C)C2CC[C@@H]1CC(OC(=O)C(O)c1ccccc1)C2` (stereo not given in full), the growth was 98.5%.

As to `CC(NC(N)=S)c1ccccc1` (stereo not given), the growth was 105%.

On to `Cc1c2oc3c(C)ccc(C(=O)OC(C)C4NC(=O)C(C(C)C)N(C)C(=O)CN(C)C(=O)C5CCCN5C(=O)C(C(C)C)NC4=O)c3nc-2c(C(=O)OC(C)C2NC(=O)C(C(C)C)N(C)C(=O)CN(C)C(=O)C3CCCN3C(=O)C(C(C)C)NC2=O)c(N)c1=O` (stereo not given), for which the growth was 14.8%.

On to `Oc1ccc(/C=N/Nc2nc3ccccc3s2)c(O)c1`, for which the growth is 25.4%.

Regarding `O=C(CN1CCN(c2ccc(Cl)cc2)CC1)N1CCN(c2nnc(-c3ccccc3)c(-c3ccccc3)n2)CC1`, the growth was 45.8%.

On to `O=C1c2cccc(NCCN=Cc3ccccc3O)c2C(=O)c2c(NCCN=Cc3ccccc3O)cccc21`, for which the growth is 7.41% (active).

For `COC(=O)Nc1ccc2ccc3c(NC(=O)OC)ccc4ccc1c2c43` (tested in a mixture with another compound), the growth was 41%.

In the case of `COP(=O)(OC)C(c1ccc(O)cc1)(c1ccc(O)cc1)c1ccc(O)cc1`, the growth is 105%.

`COc1ccc(/C=C/C(=O)c2cccc(NS(C)(=O)=O)c2)cc1`: the growth was 37.6%.

Consider `OC(c1ccccc1)C(NCc1ccccc1)c1ccccc1` (stereo not given), for which the growth is 102%.

`COc1ccc(-c2nc3sc4c(c3c(=O)[nH]2)CCCCCC4)cc1`: the growth is 46.8%.

Turning to `CCN1CCN(c2nc(NNC(=O)Cc3ccccc3)nc(N3CCN(C(c4ccccc4)c4ccccc4)CC3)n2)CC1`, the growth was 19.1%.

On to `COC(=O)c1c(NC(=O)CSc2nnnn2-c2ccc(OC)cc2)sc(C)c1C`, for which the growth was 99.6%.

Consider `COc1ccc(C(=O)COc2cccc(/C=C3\COc4ccc5ccccc5c4C3=O)c2)cc1`, for which the growth was 68.3%.

On to `Clc1ccc2nc(CI)c(CI)nc2c1`, for which the growth was 71.7%.

Turning to `CCOc1cc(/C=C/C(=O)CC(=O)/C=C/c2ccc(OC(=O)CNCCN(CC)CC)c(OCC)c2)ccc1OC(=O)CNCCN(CC)CC`, the growth is -60.1% (active).

For the compound `COc1ccc(N2CCN(CC(=O)N3CCN(c4nnc(-c5ccccc5)c(-c5ccccc5)n4)CC3)CC2)cc1`, the growth is 46.7%.

As to `Cc1cc(Cl)ccc1Nc1nc(C(F)(F)F)ccc1C(=O)N/N=C/c1ccc(Cl)cc1`, the growth was 2.95% (active).

As for `O=C1C=CC(=O)N1c1ccccc1N1C(=O)C=CC1=O`, the growth was 108%.

`O=C(CN1CCN(c2ccc(Cl)cc2)CC1)N1CCN(c2nnc(-c3ccc(Cl)cc3)c(-c3ccc(Cl)cc3)n2)CC1`: the growth was 74.2%.

Consider `C[C@H]1O[C@@H](O[C@H]2[C@@H](O)C[C@H](O[C@H]3[C@@H](O)C[C@H](O[C@H]4CC[C@]5(C)C6CC[C@]7(C)[C@@H](C8=CC(=O)OC8)CC[C@]7(O)C6CC[C@@H]5C4)O[C@@H]3C)O[C@@H]2C)C[C@H](O)[C@@H]1O` (stereo not given in full), for which the growth is -100% (active).

As for `CC(=O)Nc1cc(C(c2ccccc2)c2ccccc2)cc(C(c2ccccc2)c2ccccc2)c1C`, the growth is 46.8%.

For the compound `CC(=O)N1N=C(c2ccc(Cl)cc2)CC1c1c(C)nn(-c2ccccc2)c1N(C)Cc1ccccc1` (stereo not given), the growth was 68.6%.

On to `COc1ccc2c(c1)sc1nc(-c3ccc(Br)cc3)cn12`, for which the growth is 99.5%.

In the case of `O=C(/C=C/c1ccc(C(F)(F)F)cc1)c1ccc(Nc2nc(NCCO)nc(NCCO)n2)cc1`, the growth was -21.2% (active).

Take `O=C1C(=O)/C(=C/c2ccccc2)CCCCCC/C1=C/c1ccccc1`: the growth was 11%.

For `CC(C)Sc1nc(Cl)c(C#N)c(-c2ccc(F)cc2)n1`, the growth was 92.9%.
